Most compounds without a hit are left out; they make up all but 1.4% or so of the library.
MEX-5 binding: MEX-5 zinc finger RNA-binding disruptors – biochemical, C. elegans, fluorescence polarization, MLPCN library, primary screen; Zinc finger protein mex-5 (Caenorhabditis elegans), Q9XUB2; MEX-5/FITC-TCR2 RNA binding; active compounds read low; activity score (negative = inhibition of binding), % at 10 µM; actives 0.38% (n = 300,000); AID 1832, 2009;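 active = inhibition past about -25% in most replicates, and total fluorescence under double the plate's negative control median, limit read from the data; inconclusive = replicates evenly split on the limit, or fluorescence at least double controls; inactive = too little inhibition in most replicates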;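 note: 0% = DMSO and -100% = 5 µM competing unlabeled TCR2 RNA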
GLD-1 RNA inh: GLD-1/TGE RNA complex disruptors, primary screen, biochemical, fluorescence polarization; purified GLD-1 + fluorescein TGE RNA; inhibition, % at 5.96 µM; actives 0.44% (n = 320,000); AID 2280, 2010;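 active = percent inhibition above a per-plate cutoff, the plate mean of test compounds plus 3 SD, cut at about 30% in these data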;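 note: 0% = DMSO wells with GLD-1 and probe and 100% = wells lacking GLD-1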
Bcl-xL primary: inhibitors of human Bcl-xL, primary screen, biochemical, fluorescence polarization, HTS; GST-Bcl-xL / FITC-Bim BH3 peptide fluorescence polarization; inhibition, % at 10.9 µM; actives 0.7% (n = 320,000); AID 2129, 2009;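 active = inhibition above the mean of all tested compounds plus 3 SD, cutoff set per campaign, cut at about 30% in these data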;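 note: 0% = DMSO wells and 100% = unlabeled Bim-BH3 peptide competitor; inhibitors lower millipolarization by displacing the labeled peptide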
Target sequence (Q07817 whole entry, looked up): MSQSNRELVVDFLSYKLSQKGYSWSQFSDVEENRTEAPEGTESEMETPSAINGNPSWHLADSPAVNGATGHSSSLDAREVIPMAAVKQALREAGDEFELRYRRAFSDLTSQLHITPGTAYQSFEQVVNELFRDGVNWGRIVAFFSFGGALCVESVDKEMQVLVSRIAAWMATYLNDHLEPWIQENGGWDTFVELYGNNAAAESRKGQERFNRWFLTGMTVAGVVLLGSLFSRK
eLon inh: inhibitors of E. coli Lon protease, primary screen, biochemical, fluorescence polarization. actives 0.42% (n = 360,000). purified E. coli Lon protease. inhibition, % at 7.94 µM. P0A9M0; in the data active = inhibition above about 13%, passing the limit was not always enough;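 note: 0% = enzyme with probe and DMSO and 100% = no enzyme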
EBV gp42 inh: Epstein-Barr virus gp42 inhibitors, primary screen, biochemical, uHTS, fluorescence polarization; Fluorescence polarization binding assay, mP read-out; actives 0.42% (n = 220,000); Glycoprotein 42 (Epstein-Barr virus (strain AG876)), Q1HVG2; inhibition, % (tested at 21.74 µM); in the data active = inhibition above about 50%
Target sequence (Q1HVG2 whole entry, looked up): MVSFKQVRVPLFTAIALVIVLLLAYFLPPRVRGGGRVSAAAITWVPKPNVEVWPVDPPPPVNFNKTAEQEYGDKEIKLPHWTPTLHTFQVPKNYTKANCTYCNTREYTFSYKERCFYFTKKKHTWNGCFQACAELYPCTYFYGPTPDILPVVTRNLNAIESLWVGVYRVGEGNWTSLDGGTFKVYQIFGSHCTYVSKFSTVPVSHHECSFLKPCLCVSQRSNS
MCL1-BIM inh: inhibitors of MCL1 binding to BIM-BH3, primary screen, biochemical, fluorescence polarization | inhibition, % at 10.9 µM | Induced myeloid leukemia cell differentiation protein Mcl-1 (Homo sapiens), Q07820 | GST-MCL1 / FITC-Bim-BH3 fluorescence polarization | actives 0.68% (n = 320,000);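 active = inhibition above the mean inhibition of all tested compounds plus 3 SD, set per campaign, cut at about 40% in these data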;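 note: 0% = DMSO wells and 100% = unlabeled Bim-BH3 peptide control; higher means more loss of mP so more displacement of Bim peptide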
BCLXL inh confirm: Bcl-xL inhibitors blocking Bim BH3 binding, confirmation, counter-screen for MCL1 inhibitor project, biochemical, fluorescence polarization. shares compounds with MCL1-BIM inh. GST-Bcl-xL / FITC-Bim BH3 peptide FP binding. inhibition, % at 10.9 µM. actives 54% (n = 1,700). AID 2166, 2009;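 active = inhibition above a cutoff equal to the mean inhibition of all tested compounds plus 3 SD, cut at about 30% in these data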;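 note: 0% = DMSO wells and 100% = unlabeled Bim BH3 control peptide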
MCL1 BIM confirm: inhibitors of MCL1 binding to BIM-BH3, confirmation, biochemical, fluorescence polarization, triplicate; shares compounds with MCL1-BIM inh; GST-MCL1 / FITC-Bim-BH3 fluorescence polarization; inhibition, % at 10.9 µM; actives 61% (n = 1,700);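 active = inhibition above the average of all tested compounds plus 3 SD, cut at about 40% in these data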;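 note: 0% = DMSO wells and 100% = unlabeled Bim-BH3 control peptide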
GLD-1 TGE cf: GLD-1/TGE RNA binding inhibitors, retest, confirmation, biochemical, fluorescence polarization, triplicate; shares compounds with GLD-1 RNA inh; GLD-1/FL-TGE RNA fluorescence polarization; inhibition, % at 5.96 µM; actives 10% (n = 550); AID 2459, 2010;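 active = average inhibition across triplicates above the hit cutoff set in the primary screen, cut at about 32% in these data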;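 note: 0% = GLD-1 with RNA probe and DMSO and 100% = wells lacking GLD-1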
* hit, by the source's call; u = inconclusive; x = not tested or not shown; + = active, no number.

SMILES	MEX-5 binding	GLD-1 RNA inh	Bcl-xL primary	eLon inh	EBV gp42 inh	MCL1-BIM inh	BCLXL inh confirm	MCL1 BIM confirm	GLD-1 TGE cf
COc1ccc(C2=CC3=C(Br)C(=O)C(C)(OC(=O)c4ccco4)C(=O)C3=CO2)cc1 (centres undefined)	-48*	20	42*	-43	11	54*	35*	76*	x
CC1CCCN(Cc2c(O)ccc3c2O/C(=C\c2ccco2)C3=O)C1 (centres undefined)	u	95*	123*	-11	49	152*	119*	133*	x
O=C(CCC(=O)c1ccc(F)cc1)NC1CCCN(Cc2ccccc2F)C1 (centres undefined)	1	6	3	-9	x	6	x	x	x
COc1ccc(Cc2nnc(NC(=O)CS(=O)(=O)c3ccccc3)s2)cc1OC	2	0	-4	6	x	-7	x	x	x
CCOC(=O)C(=O)c1c(-c2ccccc2)nc2ccccn12	0	-7	2	0	-22	0	x	x	x
COC1(OC)N=C(N)C2(C#N)C(c3ccc(F)cc3)C12C#N (centres undefined)	-4	11	6	-9	-15	2	x	x	x
CCNC(=O)COC(=O)c1cc(-c2ccco2)nc2ccccc12	-3	22	29	6	45	50*	29	76*	x
COc1c(C)cc(C(O)c2ncc(-c3cccc(F)c3)[nH]2)cc1C (centres undefined)	x	x	x	-13	x	x	x	x	x
Cc1cccn2c(=O)c3cc(C(=O)NCc4ccco4)c(=N)n(C(C)C)c3nc12	u	49*	84*	-6	26	90*	39*	63*	x
O=C1CCCC2=C1Sc1ccccc1N2	-7	31*	58*	25	65*	69*	53*	78*	20
CC(C)CNS(=O)(=O)c1ccc(CCC(=O)NC2CCCCC2)cc1	0	11	2	-4	x	0	x	x	x
COc1cccc(/C=C/C(=O)OCC(=O)Nc2nnc(-c3ccccc3)o2)c1	-3	-3	0	0	x	0	x	x	x
COc1cc(NC(=O)CSc2ccccc2)c(C(=O)O)cc1OC	1	2	7	3	-10	0	x	x	x
Nc1ccc(O)c2c1C(=O)c1ccccc1C2=O	-9	82*	123*	31	125*	158*	120*	177*	67*
CC(=O)Cn1nnc2sc(-c3ccccc3)cc2c1=O	2	-2	0	-12	-13	-3	x	x	x
CC(=O)Nc1ccc(NC(=O)CCc2nc3sc4c(c3c(=O)[nH]2)CCCC4)cc1	-1	-6	-5	-22	x	8	x	x	x
Nc1n[nH]c2cc(=O)n(-c3cccc(C(F)(F)F)c3)nc12	-19	39*	43*	-4	28	60*	38*	54*	21
CCC(=O)N1CCc2cc(S(=O)(=O)N3CCCCC3CC)ccc21 (centres undefined)	x	11	4	2	x	5	x	x	x
N#CC1=C(N)N(c2ccccc2)C(c2ccccc2)C1(C#N)C#N (centres undefined)	-1	4	2	2	x	4	x	x	x
O=C(O)c1ccccc1N=Nc1ccc(O)cc1	-19	39*	58*	7	x	64*	52*	60*	33*
Cc1ccccc1C1C(C#N)=C2N=C(N)c3c(sc4c3CCCCC4)N2C2=C1C(=O)CC(C)(C)C2 (centres undefined)	-2	48*	55*	-7	13	54*	39*	51*	x
CC(C)c1cc(Nc2cccc(O)c2)cc(C(C)C)c1O	-1	148*	140*	x	x	146*	18	15	x
Cc1cc(Cl)cc2c(N=Nc3ccccc3C(=O)O)c(O)[nH]c12	-1	-2	13	-1	x	9	x	x	x
O=C(CNC(=O)/C=C/c1ccco1)N=Nc1c(O)[nH]c2ccccc12	-29*	-2	20	2	x	42*	28	57*	x
O=C(O)CN1C(=O)/C(=C\c2ccccc2OCc2ccc(Cl)cc2Cl)SC1=S	-3	-4	17	-3	x	55*	31*	45*	x
SMILES	MEX-5 binding	GLD-1 RNA inh	Bcl-xL primary	eLon inh	EBV gp42 inh	MCL1-BIM inh	BCLXL inh confirm	MCL1 BIM confirm	GLD-1 TGE cf
COCCn1c(C)cc(C(=O)COC(=O)/C=C/c2c(C)nn(C3CCS(=O)(=O)C3)c2Cl)c1C (centres undefined)	-2	5	3	-2	x	1	x	x	x
CN1C(=O)/C(=C/c2ccc(-c3ccccc3[N+](=O)[O-])o2)SC1=Nc1ccc(Cl)c(C(=O)O)c1	u	25	44*	-4	-3	74*	23	40	x
CCOC(=O)c1ccc(NC(=O)[C@@H](NC(N)=O)C(C)C)cc1	-1	98*	110*	-4	-13	120*	0	-2	-2
O=C(O)c1ccc(Cl)c2c1C1C=CCC1C(c1ccccn1)N2 (centres undefined)	-68*	39*	85*	x	28	115*	58*	82*	21
Oc1c(Br)cc(Br)cc1C=Nc1cccc2ncccc12	-1	53*	74*	11	x	73*	43*	55*	3
COc1cccc(CC2(CO)CCCN(Cc3ccc(OC)c(C)c3OC)C2)c1 (centres undefined)	2	-6	5	-8	x	-19	x	x	x
Cc1ccc(CS(=O)Cc2ccc(C(=O)NCc3ccc(OC(C)C)cc3)o2)cc1 (centres undefined)	-3	-6	-13	10	x	-17	x	x	x
COc1cc(NC(=O)C2=C(C)OCCS2)c(Cl)cc1C(=O)NCCN(C)C	1	12	2	-2	x	2	x	x	x
CCCCn1c(N)c(NCCC)c(=O)[nH]c1=O	-11	31*	35*	6	28	50*	29	39	9
O=c1[nH]c2ccccc2c(O)c1-c1cc2ccccc2oc1=O	4	-1	3	x	-5	4	x	x	x

Source: PubChem
